According to ChEMBL document CHEMBL1961873, “Compounds: GSK PKIS; Assays: Nanosyn kinase panel” (2012):

Experiments:
[1] = molecular target: T1, 3-phosphoinositide-dependent protein kinase 1 (Homo sapiens) (UniProt O15530); conditions: at 0.1 µM;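 note: values are mean inhibition of PDK1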
T1 sequence (whole entry): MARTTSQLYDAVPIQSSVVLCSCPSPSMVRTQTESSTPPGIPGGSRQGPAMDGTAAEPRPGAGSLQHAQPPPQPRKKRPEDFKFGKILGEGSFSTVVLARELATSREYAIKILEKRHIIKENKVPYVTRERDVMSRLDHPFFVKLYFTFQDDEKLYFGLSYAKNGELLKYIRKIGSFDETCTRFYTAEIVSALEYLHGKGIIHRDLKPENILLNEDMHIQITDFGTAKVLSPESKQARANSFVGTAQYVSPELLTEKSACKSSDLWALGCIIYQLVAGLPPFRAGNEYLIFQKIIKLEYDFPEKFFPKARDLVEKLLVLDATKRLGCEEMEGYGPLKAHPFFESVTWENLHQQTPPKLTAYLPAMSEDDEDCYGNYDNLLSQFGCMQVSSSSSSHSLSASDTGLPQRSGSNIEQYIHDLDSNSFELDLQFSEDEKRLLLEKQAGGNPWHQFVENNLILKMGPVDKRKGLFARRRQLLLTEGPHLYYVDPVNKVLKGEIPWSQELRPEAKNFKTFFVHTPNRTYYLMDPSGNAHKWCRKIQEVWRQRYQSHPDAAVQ

[2] = molecular target: cAMP-dependent protein kinase catalytic subunit alpha (Homo sapiens) (UniProt P17612); conditions: at 0.1 µM
[3] = molecular target: cAMP-dependent protein kinase catalytic subunit alpha (Homo sapiens) (UniProt P17612); conditions: at 1 µM
[4] = molecular target: Protein kinase C alpha type (Homo sapiens) (UniProt P17252); conditions: at 0.1 µM
[5] = molecular target: Protein kinase C alpha type (Homo sapiens) (UniProt P17252); conditions: at 1 µM
[6] = molecular target: Protein kinase C beta type (Homo sapiens) (UniProt P05771); conditions: at 0.1 µM
[7] = molecular target: Protein kinase C beta type (Homo sapiens) (UniProt P05771); conditions: at 1 µM
[8] = molecular target: Protein kinase C eta type (Homo sapiens) (UniProt P24723); conditions: at 0.1 µM
[9] = molecular target: Protein kinase C eta type (Homo sapiens) (UniProt P24723); conditions: at 1 µM
[10] = molecular target: Protein kinase C gamma type (Homo sapiens) (UniProt P05129); conditions: at 0.1 µM
[11] = molecular target: Protein kinase C gamma type (Homo sapiens) (UniProt P05129); conditions: at 1 µM
[12] = molecular target: T2, Protein kinase C iota type (Homo sapiens) (UniProt P41743); conditions: at 0.1 µM
T2 sequence (whole entry): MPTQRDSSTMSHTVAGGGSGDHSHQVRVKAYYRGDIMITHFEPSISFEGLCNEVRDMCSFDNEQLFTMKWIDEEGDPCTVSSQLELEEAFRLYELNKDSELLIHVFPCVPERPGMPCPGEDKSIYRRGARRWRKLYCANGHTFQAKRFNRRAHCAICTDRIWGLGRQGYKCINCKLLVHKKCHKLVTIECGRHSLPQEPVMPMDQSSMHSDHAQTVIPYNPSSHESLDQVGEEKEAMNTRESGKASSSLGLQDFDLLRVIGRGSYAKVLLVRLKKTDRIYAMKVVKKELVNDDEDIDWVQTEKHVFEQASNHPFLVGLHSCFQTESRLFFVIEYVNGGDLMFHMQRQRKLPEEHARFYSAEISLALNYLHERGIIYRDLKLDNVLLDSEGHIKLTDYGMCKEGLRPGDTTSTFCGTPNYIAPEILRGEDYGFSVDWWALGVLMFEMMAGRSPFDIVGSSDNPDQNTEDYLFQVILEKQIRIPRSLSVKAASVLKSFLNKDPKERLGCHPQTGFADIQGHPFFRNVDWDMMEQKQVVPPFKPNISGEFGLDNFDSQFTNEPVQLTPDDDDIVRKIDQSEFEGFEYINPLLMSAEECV

[13] = molecular target: T2, Protein kinase C iota type (Homo sapiens); conditions: at 1 µM
[14] = molecular target: Protein kinase C theta type (Homo sapiens) (UniProt Q04759); conditions: at 0.1 µM
[15] = molecular target: Protein kinase C theta type (Homo sapiens) (UniProt Q04759); conditions: at 1 µM
[16] = molecular target: Protein kinase C beta type (Homo sapiens) (UniProt P05771); conditions: at 0.1 µM; remark: listed apart in the source
[17] = molecular target: Protein kinase C beta type (Homo sapiens) (UniProt P05771); conditions: at 1 µM; remark: listed apart in the source
[18] = molecular target: T3, Serine/threonine-protein kinase D1 (Homo sapiens) (UniProt Q15139); conditions: at 0.1 µM
T3 sequence (whole entry): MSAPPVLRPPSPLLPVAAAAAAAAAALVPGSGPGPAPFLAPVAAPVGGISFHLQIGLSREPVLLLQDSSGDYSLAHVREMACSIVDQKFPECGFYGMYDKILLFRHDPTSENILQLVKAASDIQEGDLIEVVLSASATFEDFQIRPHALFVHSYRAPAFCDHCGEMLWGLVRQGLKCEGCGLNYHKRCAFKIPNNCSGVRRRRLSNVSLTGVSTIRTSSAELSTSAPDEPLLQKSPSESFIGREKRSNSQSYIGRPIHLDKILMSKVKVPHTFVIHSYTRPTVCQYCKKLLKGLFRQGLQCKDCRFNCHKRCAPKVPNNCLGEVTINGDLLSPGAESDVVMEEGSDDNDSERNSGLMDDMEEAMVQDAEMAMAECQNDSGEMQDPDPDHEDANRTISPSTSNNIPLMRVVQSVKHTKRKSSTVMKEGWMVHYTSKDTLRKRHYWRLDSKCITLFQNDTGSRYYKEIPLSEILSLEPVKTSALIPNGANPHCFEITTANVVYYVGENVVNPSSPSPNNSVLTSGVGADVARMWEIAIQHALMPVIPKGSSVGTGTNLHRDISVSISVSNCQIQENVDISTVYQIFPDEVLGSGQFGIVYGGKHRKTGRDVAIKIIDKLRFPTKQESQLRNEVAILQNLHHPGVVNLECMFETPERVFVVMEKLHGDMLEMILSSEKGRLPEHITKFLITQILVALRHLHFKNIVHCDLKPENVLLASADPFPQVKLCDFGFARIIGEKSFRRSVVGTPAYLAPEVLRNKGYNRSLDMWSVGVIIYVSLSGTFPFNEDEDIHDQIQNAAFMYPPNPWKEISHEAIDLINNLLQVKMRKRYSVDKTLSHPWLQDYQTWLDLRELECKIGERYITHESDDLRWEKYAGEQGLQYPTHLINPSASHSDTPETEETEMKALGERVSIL

[19] = molecular target: T3, Serine/threonine-protein kinase D1 (Homo sapiens); conditions: at 1 µM
[20] = molecular target: T4, Serine/threonine-protein kinase D2 (Homo sapiens) (UniProt Q9BZL6); conditions: at 0.1 µM;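 note: reported percent inhibition values are means, part of the GSK PKIS kinase panel screen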
T4 sequence (whole entry): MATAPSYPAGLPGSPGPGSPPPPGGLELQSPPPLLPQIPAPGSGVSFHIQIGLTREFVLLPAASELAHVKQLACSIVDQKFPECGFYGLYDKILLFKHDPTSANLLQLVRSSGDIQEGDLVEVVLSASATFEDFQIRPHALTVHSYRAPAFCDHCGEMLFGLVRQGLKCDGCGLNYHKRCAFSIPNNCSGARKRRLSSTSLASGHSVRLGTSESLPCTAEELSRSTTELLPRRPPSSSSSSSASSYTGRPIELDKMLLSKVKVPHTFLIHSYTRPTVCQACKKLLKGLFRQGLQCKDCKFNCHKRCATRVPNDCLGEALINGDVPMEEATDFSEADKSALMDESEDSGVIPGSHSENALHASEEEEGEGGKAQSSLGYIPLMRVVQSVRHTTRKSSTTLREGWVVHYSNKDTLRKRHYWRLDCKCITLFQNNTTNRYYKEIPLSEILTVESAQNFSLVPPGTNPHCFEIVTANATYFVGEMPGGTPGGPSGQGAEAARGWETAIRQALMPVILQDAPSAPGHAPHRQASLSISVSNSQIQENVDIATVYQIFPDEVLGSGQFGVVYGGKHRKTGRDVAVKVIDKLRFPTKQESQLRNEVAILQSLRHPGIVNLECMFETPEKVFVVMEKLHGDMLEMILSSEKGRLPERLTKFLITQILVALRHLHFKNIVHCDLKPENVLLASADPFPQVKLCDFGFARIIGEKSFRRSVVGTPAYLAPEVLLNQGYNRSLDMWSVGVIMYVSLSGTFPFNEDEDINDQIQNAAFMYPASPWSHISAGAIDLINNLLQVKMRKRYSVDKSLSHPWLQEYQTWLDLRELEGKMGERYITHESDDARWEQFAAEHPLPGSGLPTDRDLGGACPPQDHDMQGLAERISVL

Chain of Protein kinase C beta type (Homo sapiens) (P05771 2-671 limits assumed): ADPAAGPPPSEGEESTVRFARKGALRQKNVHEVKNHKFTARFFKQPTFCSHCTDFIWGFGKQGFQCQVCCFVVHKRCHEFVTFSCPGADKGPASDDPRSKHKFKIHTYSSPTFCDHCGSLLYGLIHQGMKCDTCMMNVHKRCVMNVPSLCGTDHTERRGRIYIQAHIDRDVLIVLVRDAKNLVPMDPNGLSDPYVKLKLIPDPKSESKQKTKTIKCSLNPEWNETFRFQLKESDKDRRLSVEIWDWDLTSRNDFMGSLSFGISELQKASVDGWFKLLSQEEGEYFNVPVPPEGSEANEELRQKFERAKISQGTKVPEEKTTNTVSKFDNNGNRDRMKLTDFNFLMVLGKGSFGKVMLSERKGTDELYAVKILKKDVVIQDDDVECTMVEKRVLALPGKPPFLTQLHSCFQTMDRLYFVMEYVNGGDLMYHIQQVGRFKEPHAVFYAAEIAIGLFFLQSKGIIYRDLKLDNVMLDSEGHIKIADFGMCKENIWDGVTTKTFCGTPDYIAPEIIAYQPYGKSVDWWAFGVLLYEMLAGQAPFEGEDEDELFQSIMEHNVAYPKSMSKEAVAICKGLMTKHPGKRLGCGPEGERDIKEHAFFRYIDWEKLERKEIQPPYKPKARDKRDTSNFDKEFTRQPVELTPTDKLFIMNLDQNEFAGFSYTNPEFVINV
Chain of Protein kinase C theta type (Homo sapiens) (Q04759 whole entry, looked up): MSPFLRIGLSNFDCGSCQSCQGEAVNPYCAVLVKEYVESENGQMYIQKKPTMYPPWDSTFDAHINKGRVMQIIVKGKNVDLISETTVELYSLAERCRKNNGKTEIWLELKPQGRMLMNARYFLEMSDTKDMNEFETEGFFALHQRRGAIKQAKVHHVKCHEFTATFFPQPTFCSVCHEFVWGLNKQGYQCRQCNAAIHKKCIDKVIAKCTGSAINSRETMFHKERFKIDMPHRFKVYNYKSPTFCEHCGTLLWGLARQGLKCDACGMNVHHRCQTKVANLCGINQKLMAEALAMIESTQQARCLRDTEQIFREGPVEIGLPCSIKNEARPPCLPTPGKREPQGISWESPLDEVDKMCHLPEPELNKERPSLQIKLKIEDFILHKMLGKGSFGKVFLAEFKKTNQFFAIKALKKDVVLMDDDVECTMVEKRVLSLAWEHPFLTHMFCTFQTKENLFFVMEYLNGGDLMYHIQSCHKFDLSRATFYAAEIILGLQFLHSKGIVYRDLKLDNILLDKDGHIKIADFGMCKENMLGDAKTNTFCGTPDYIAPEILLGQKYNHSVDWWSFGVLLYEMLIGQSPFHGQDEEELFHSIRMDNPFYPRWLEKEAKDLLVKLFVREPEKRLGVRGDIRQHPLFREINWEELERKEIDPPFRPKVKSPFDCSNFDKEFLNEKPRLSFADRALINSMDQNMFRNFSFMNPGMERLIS
Chain of Protein kinase C eta type (Homo sapiens) (P24723 whole entry): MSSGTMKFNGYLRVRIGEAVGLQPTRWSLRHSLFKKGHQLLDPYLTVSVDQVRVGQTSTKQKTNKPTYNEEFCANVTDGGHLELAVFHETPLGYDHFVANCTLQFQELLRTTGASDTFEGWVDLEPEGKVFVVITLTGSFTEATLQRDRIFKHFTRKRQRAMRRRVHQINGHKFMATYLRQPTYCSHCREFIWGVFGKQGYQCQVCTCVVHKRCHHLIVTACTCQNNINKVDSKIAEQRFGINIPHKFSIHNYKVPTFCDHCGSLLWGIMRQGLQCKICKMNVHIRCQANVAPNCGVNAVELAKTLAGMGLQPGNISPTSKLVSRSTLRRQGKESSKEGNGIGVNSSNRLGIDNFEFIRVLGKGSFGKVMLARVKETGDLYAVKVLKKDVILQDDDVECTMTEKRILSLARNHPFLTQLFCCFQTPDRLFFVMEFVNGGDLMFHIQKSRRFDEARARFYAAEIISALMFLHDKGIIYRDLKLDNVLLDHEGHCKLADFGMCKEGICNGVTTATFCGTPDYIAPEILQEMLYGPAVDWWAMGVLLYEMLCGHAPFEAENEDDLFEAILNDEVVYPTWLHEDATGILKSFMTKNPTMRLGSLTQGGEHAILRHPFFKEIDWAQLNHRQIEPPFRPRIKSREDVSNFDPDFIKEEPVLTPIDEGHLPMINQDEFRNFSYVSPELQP

| SMILES | inhibition [1] | inhibition [2] | inhibition [3] | inhibition [4] | inhibition [5] | inhibition [6] | inhibition [7] | inhibition [8] | inhibition [9] | inhibition [10] | inhibition [11] | inhibition [12] | inhibition [13] | inhibition [14] | inhibition [15] | inhibition [16] | inhibition [17] | inhibition [18] | inhibition [19] | inhibition [20] |
| --- | --- | --- | --- | --- | --- | --- | --- | --- | --- | --- | --- | --- | --- | --- | --- | --- | --- | --- | --- | --- |
| Cc1cc(-c2ccccn2)cc(C)c1/C=C/c1cncc(-c2nn[nH]n2)c1 | -0.5% | 1.63% | 1.8% | 0.99% | 3.52% | 0.54% | 0.37% | 2.25% | 5.16% | 1.57% | 2.83% | 0.86% | 1.38% | 1.86% | 3.08% | 1.2% | 2.79% | 6.68% | 11% | 6.87% |
| NS(=O)(=O)c1ccc(NC=C2C(=O)Nc3ccc4ncsc4c32)cc1 | 30.1% | 2.64% | 11.8% | 1.14% | 8.8% | 0.12% | 2.75% | 6.21% | 4.18% | 3.84% | 9.7% | 2.56% | 5.28% | 3.44% | 11.8% | 2.28% | 6.13% | 28.5% | 78.4% | 21.3% |
| CC(C)c1ccc(Nc2nccc(-c3cnn4ncccc34)n2)cc1 | 2.46% | 1.64% | 1.72% | 0.38% | 6.9% | 0.55% | 1.57% | 1.03% | 3.89% | 1.93% | 5.49% | 0.41% | -0.49% | 0.56% | 2.84% | 0.59% | 1.47% | 2.12% | 15.9% | 1.32% |
| NS(=O)(=O)c1cccc(Nc2cc(-c3ccc(F)cc3)n[nH]2)c1 | 0.96% | 5.01% | 6.49% | 0.02% | 1.69% | 2.83% | 6% | 2.29% | 5.6% | 4.38% | 2.43% | 1.19% | 0.46% | 3.52% | 8.77% | 1.7% | 3.53% | -0.81% | 4.04% | 2.47% |
| CS(=O)(=O)Nc1cccc(-c2ccc3c(NC(=O)C4CC4)n[nH]c3c2)c1 | -0.34% | 0.91% | 1.02% | 0.79% | 1.61% | -1.18% | -0.16% | 1.82% | 3.34% | 1.6% | 1.59% | 0.49% | 0.91% | -0.5% | -0.76% | -0.25% | 0.61% | 0.96% | 2.34% | 2.1% |
| O=S(=O)(CCOCc1ccc(-c2ccc3ncnc(Nc4ccc(OCc5cccc(F)c5)c(Cl)c4)c3c2)o1)c1ccccc1 | -0.28% | 0.54% | -0.2% | 0.23% | 0.58% | -0.21% | -0.92% | 1.32% | 1.22% | 0.84% | 1.98% | 0.8% | 0.31% | 0.62% | 0.48% | 0.96% | 1.53% | 1.15% | 2.02% | 1.72% |
| Cc1nc(-c2ccccc2)n2nc(NCCCN3CCOCC3)ncc12 | 2.52% | 2.1% | 2.12% | -0.23% | 0.9% | -0.19% | 0.04% | 0.77% | 4.23% | 2.71% | 4.35% | -0.08% | -1.15% | 1.47% | -0.08% | 1.18% | 2.05% | 2.52% | 3.13% | 2.7% |
